Shown are actives, neighbours in structure and some others; about 3.9% of the full set was active somewhere.
MITF TRPM1 HTS = activators of MITF-driven TRPM1 promoter reporter, primary screen, cell-based, SK-MEL-5, luciferase, single point; SK-MEL-5 TRPM1-promoter luciferase, 24 h; % of positive control, neutral wells = 0; activation, % at 12.5 µM; 300,000 compounds, 0.75% hits;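 active = mean activation of at least 80% with every replicate also reaching 80%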
HSF-1 act = HSF-1 activators, primary screen, NIH3T3-HGL cells, MG132 stress, luminescence, single point | 300,000 compounds, 1.7% hits | AID 504408, 2011 | NIH3T3-HGL HSF-1 luciferase reporter, 8 h; 100% = twice DMSO control signal | activation, % at 9 µM;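 active = mean replicate activation of at least 50% with a set share of replicates each reaching 50%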
Wnt act = Wnt/beta-catenin pathway activators, primary screen, cell-based, plate reader, single point. Wnt/beta-catenin reporter cell assay, activator. activation, % at 9.35 µM. 300,000 compounds, 1.2% hits; in the data active = activation above about 30%, passing the limit was not always enough
HSF1 inhib = HSF1 inhibitors in luciferase reporter cells, primary screen, cell-based, NIH3T3, luminescence | NIH3T3-HGL HSE-luciferase, MG132-induced, luminescence 8 h; hits give low values | AID 2098, 2009 | 300,000 compounds, 0.77% hits | activity change, negative = inhibition, % at 7.5 µM (by protocol);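 active = more than half of replicate wells show activity change below -50%, luminescence cut by over half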;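 also: luciferase reports HSF-1 transcriptional activity via heat shock element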
esBAF inh = Bmi1 luciferase reporter increase in mESCs, primary screen, esBAF inhibitor project, mouse ES cells, Bmi1 luciferase knock-in, single point. reporter increase, % at 12.5 µM. 24 h; 100% = twice the neutral-well signal. AID 602393, 2012. 350,000 compounds, 2% hits; in the data active = activation above about 40%;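 also: a rise in the Bmi1 reporter signal indicates esBAF inhibition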
Each line names hits and unclear results; the compound was inactive in the other large screens.

C[C@@H]1CCCCO[C@H](CN(C)Cc2ccc(Cl)c(Cl)c2)[C@@H](C)CN([C@@H](C)CO)C(=O)c2cc(NC(=O)Cc3ccccc3)ccc2O1	none (no result: MITF TRPM1 HTS, HSF-1 act, Wnt act, HSF1 inhib)
COc1cccc(COc2ccc3c(C)cc(=O)oc3c2)c1	MITF TRPM1 HTS 114, HSF-1 act inconclusive, Wnt act 46, esBAF inh 51
CCC(=O)Nc1ccc2c(c1)OC[C@@H](C)N(CC1CCCCC1)C[C@H](C)[C@@H](OC)CN(C)C2=O	none (no result: MITF TRPM1 HTS, HSF-1 act, Wnt act, HSF1 inhib)
CC=Cc1ccc2n(c1=O)C[C@H]1[C@H](CO)[C@@H](C(=O)Nc3ccc(-c4ccccc4)cc3)[C@@H]2N1C (mixture of isomers)	none (no result: MITF TRPM1 HTS, HSF-1 act, Wnt act, HSF1 inhib)
Cc1ccc(N2CC(C(=O)Nc3nnc(SCCN4CCOCC4)s3)CC2=O)cc1 (stereo unspecified)	HSF1 inhib -55
Cc1cccn2cc(-c3c[nH]c4ccccc34)nc12	esBAF inh 81
Cc1ccc(S(=O)(=O)N2CCCC(C(=O)NCCc3ccc4c(c3)OCO4)C2)cc1 (stereo unspecified)	HSF1 inhib -68 (no result: Wnt act)
CCc1ccc(CN(C)C(=O)c2cc(COc3ccc(OC)cc3Cl)on2)nc1	HSF-1 act 56, esBAF inh 46
CC1(C)Cc2c(c(N3CCOCC3)nc3sc(C(=O)Nc4ccccc4)c(N)c23)CO1	Wnt act 33.6
COc1cc(/C=N/Nc2nc3ccccc3[nH]2)cc(OC)c1O	HSF-1 act 149 (no result: Wnt act, esBAF inh)
C=CCNC(=O)c1ccc2nc(Cc3ccc(OC)cc3)oc2c1	HSF-1 act 78, esBAF inh 89 (no result: MITF TRPM1 HTS)
O=C(Nc1c(C(=O)c2ccccc2)oc2ccccc12)c1cc(-c2ccccc2O)n[nH]1	HSF-1 act 65.7 (no result: esBAF inh)
CNC[C@@H]1OCCCC[C@@H](C)Oc2ccc(NS(=O)(=O)c3ccc(C)cc3)cc2C(=O)N([C@H](C)CO)C[C@H]1C	none (no result: MITF TRPM1 HTS, HSF-1 act, Wnt act, HSF1 inhib)
COc1cc(C(=O)Nc2ccc(Nc3ccccc3)cc2)cc(OC)c1OC	HSF-1 act 58
COc1ccc(Cc2c(-c3ccc(F)cc3)nc3ccc(Br)cn23)c(C)c1	esBAF inh 56.6 (no result: MITF TRPM1 HTS, HSF-1 act, HSF1 inhib)
CN1CCN(C(=O)C[C@H]2CC[C@@H]3[C@H](COC[C@H](O)CN3C(=O)c3ccc(F)cc3)O2)CC1	none (no result: MITF TRPM1 HTS, HSF-1 act, Wnt act, HSF1 inhib)
O=C(Nc1cccc2ccccc12)c1ccc([N+](=O)[O-])o1	HSF-1 act 72 (no result: MITF TRPM1 HTS)
Cc1nc(CN(C)c2ncnc3ccc(-c4ccc5c(c4)OCO5)cc23)cs1	esBAF inh 43 (no result: MITF TRPM1 HTS, HSF-1 act, HSF1 inhib)
CN1C(=O)c2cc(NS(=O)(=O)c3ccccc3Cl)ccc2OC[C@@H]2O[C@@H](CC(=O)O)CC[C@H]21	none (no result: MITF TRPM1 HTS, HSF-1 act, Wnt act, HSF1 inhib)
Cc1ccc(S(=O)(=O)N(C)C[C@H]2OCCCC[C@H](C)Oc3ccc(NS(C)(=O)=O)cc3C(=O)N([C@@H](C)CO)C[C@@H]2C)cc1	none (no result: MITF TRPM1 HTS, HSF-1 act, Wnt act, HSF1 inhib)
COc1ccc(NC(=O)c2ccccc2-c2ccccc2)cc1	none (no result: esBAF inh)
O=C(Nc1ccc(-c2ccccc2)cc1)c1ccco1	none
O=C(c1ccccc1)N(CC1CCC1)C[C@@H]1N[C@H](CO)[C@@H]1c1ccccc1	none (no result: MITF TRPM1 HTS, HSF-1 act, Wnt act, HSF1 inhib)
CCCN1C(=O)c2ccc(C(=O)Nc3cc(C)ccc3O)cc2C1=O	none (no result: MITF TRPM1 HTS)
CN1C(=O)c2cc(NC(=O)Nc3ccccc3F)ccc2OC[C@@H]2O[C@H](CC(=O)NCCc3ccncc3)CC[C@@H]21	none (no result: MITF TRPM1 HTS, HSF-1 act, Wnt act, HSF1 inhib)
Cc1nn(-c2cccc([N+](=O)[O-])c2)c(N)c1-c1ccccc1	MITF TRPM1 HTS 92, esBAF inh 66
CN(C)CCCNC(=O)C[C@@H]1CC[C@@H](NS(=O)(=O)c2ccc(F)cc2)[C@H](CO)O1	none (no result: MITF TRPM1 HTS, HSF-1 act, Wnt act, HSF1 inhib)
Cc1c(O)ccc(/C=N/Nc2ncccc2[N+](=O)[O-])c1O	HSF-1 act 55 (no result: MITF TRPM1 HTS)
CN1C(=O)c2cc(NC(=O)c3cccs3)ccc2OC[C@H]2O[C@H](CC(=O)NCCN3CCCCC3)CC[C@H]21	none (no result: MITF TRPM1 HTS, HSF-1 act, Wnt act, HSF1 inhib)
CCCCn1c(SCc2nc3ccccc3s2)nc2ccccc2c1=O	none (no result: esBAF inh)
C[C@@H]1CCCCO[C@@H](CN(C)C(=O)Nc2ccc3c(c2)OCO3)[C@H](C)CN([C@@H](C)CO)C(=O)c2cc(NS(=O)(=O)c3cn(C)cn3)ccc2O1	none (no result: MITF TRPM1 HTS, HSF-1 act, Wnt act, HSF1 inhib)
COCc1cn(CC[C@@H]2CC[C@@H](NC(=O)c3ccccc3)[C@H](CO)O2)nn1	none (no result: MITF TRPM1 HTS, HSF-1 act, Wnt act, HSF1 inhib)
CCCCCn1c(SCc2cccc(C)c2)nc2c1c(=O)[nH]c(=O)n2C	HSF-1 act 60 (no result: MITF TRPM1 HTS)
Oc1c(Cl)cc(Cl)cc1C=Nc1cc(C(F)(F)F)ccc1N1CCc2ccccc2C1	HSF-1 act 70, Wnt act inconclusive
O=C(Nc1sc2c(c1C(=O)O)CCCC2)c1ccc(F)cc1	esBAF inh 68.4 (no result: MITF TRPM1 HTS)
COc1ccc(NC(=O)Nc2ccc3c(c2)CC(=O)N([C@@H](C)CO)C[C@@H](C)[C@H](CN(C)C(=O)Nc2ccc(F)cc2)O3)cc1	none (no result: MITF TRPM1 HTS, HSF-1 act, Wnt act, HSF1 inhib)
CCc1nnc(NC(=O)C2Cc3ccccc3CN2S(=O)(=O)c2cccs2)s1 (stereo unspecified)	HSF-1 act 84 (no result: Wnt act)
CN(C)C(=O)c1cccc(-c2ccc3c(c2)[C@H]2[C@H](CCN2C(=O)C2CCCCC2)[C@H](CO)N3)c1	none (no result: MITF TRPM1 HTS, HSF-1 act, Wnt act, HSF1 inhib)
COCCn1c(SCC(=O)NC2CCCCC2)nc2c(c1=O)SCC2	HSF-1 act 58
Cn1c(Cl)c(C(=O)Nc2ccccc2)c2ccccc21	none (no result: HSF-1 act, Wnt act, HSF1 inhib)
O=C1NC[C@@H](Cc2ccc(O)cc2)N(CCc2cccc3ccccc23)C1=O	none
CO[C@H]1CN(C)C(=O)c2cc(NC(=O)C3CCC3)ccc2OC[C@@H](C)NC[C@@H]1C	none (no result: MITF TRPM1 HTS, HSF-1 act, Wnt act, HSF1 inhib)
C[C@@H]1CN([C@H](C)CO)C(=O)c2cc(NC(=O)Cc3ccccc3)ccc2O[C@H]1CN(C)Cc1ccc(C(F)(F)F)cc1	none (no result: MITF TRPM1 HTS, HSF-1 act, Wnt act, HSF1 inhib)
CCC(C)c1ccc(N(C(=O)c2ccco2)C(C(=O)NC2CCCC2)c2cccnc2)cc1 (stereo unspecified)	esBAF inh 86
C[C@@H]1CN([C@@H](C)CO)C(=O)c2cccc(NC(=O)Nc3ccc(F)cc3)c2O[C@@H]1CN(C)C(=O)Nc1ccc(C(F)(F)F)cc1	none (no result: MITF TRPM1 HTS, HSF-1 act, Wnt act, HSF1 inhib)
C[C@H]1CCCCO[C@H](CN(C)Cc2ccc(Cl)c(Cl)c2)[C@@H](C)CN([C@@H](C)CO)C(=O)c2cc(NC(=O)c3ccccc3)ccc2O1	none (no result: MITF TRPM1 HTS, HSF-1 act, Wnt act, HSF1 inhib)
CCc1nnc(NC(=O)C2Cc3ccccc3CN2S(=O)(=O)c2ccc(C)cc2)s1 (stereo unspecified)	HSF-1 act 58 (no result: Wnt act)
Cc1c2c(nc3ccccc13)CCC(C(C)(C)C)C2 (stereo unspecified)	HSF-1 act 57 (no result: esBAF inh)
Cc1ccc(OCC(=O)Nc2ccc3c(c2)nc(CCN2CCCCC2)n3C)cc1	HSF-1 act 76
COc1ccc(-c2nc3cc(NC(=S)NC(=O)Cc4ccccc4)ccc3o2)cc1	MITF TRPM1 HTS 97 (no result: Wnt act, esBAF inh)
COc1ccc(/C=N/Nc2nccnc2Cl)cc1	none (no result: Wnt act)
CN(C(=O)CN1CCN(c2cnn(-c3ccccc3)c(=O)c2Cl)CC1)C1CCS(=O)(=O)C1 (stereo unspecified)	Wnt act 44 (no result: HSF-1 act, HSF1 inhib)
COc1ccc(C(=O)COC(=O)CCN2C(=O)[C@@H]3[C@H](C2=O)[C@@H]2C[C@H]3C(Br)C2Br)cc1 (stereo partly specified)	none (no result: Wnt act)
Cc1noc(C)c1NC(=O)Nc1ccc2c(c1)C(=O)N(C)[C@H]1CC[C@H](CC(=O)N[C@@H]3CCN(Cc4ccccc4)C3)O[C@@H]1CO2	none (no result: MITF TRPM1 HTS, HSF-1 act, Wnt act, HSF1 inhib)
CN(CCC1CCCCO1)C(=O)CCc1nnc(C2CCCCC2)o1 (stereo unspecified)	esBAF inh 55
CN1C(=O)c2cc(NC(=O)c3cscn3)ccc2OC[C@H]2O[C@H](CC(=O)N3CCCCC3)CC[C@@H]21	none (no result: MITF TRPM1 HTS, HSF-1 act, Wnt act, HSF1 inhib)
O=C(NCc1ccccc1)c1ccc(-c2cn[nH]c2)c2ccoc12	esBAF inh 57 (no result: MITF TRPM1 HTS, HSF-1 act, HSF1 inhib)
